Screening results deposited in PubChem by several laboratories.
CYP2C9 act: increases human cytochrome P450 2C9 activity; P11712; recombinant CYP2C9, luciferin-H conversion, luminescence; active compounds read high; factor 1 = untreated enzyme, 0 = blocked; activation factor at 5 µM; 96,000 compounds, 1.4% hits; AID 1024;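 active means activation factor of 2 or more for CYP2C9 at a 5 µM dose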;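 further: 0 = sulfaphenazole-blocked wells and 1 = vehicle-only wells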
PostGolgi ctrl: yeast control strain growth, post-Golgi counter-screen | 98,000 compounds, 5% hits | AID 738 | efflux-deficient yeast background strain, growth absorbance A615, 16 h | inhibition, % at 10 µM
CYP2C9 inhib: inhibitors of human CYP2C9 | P11712 | CYP2C9 Supersomes, luciferin-H conversion, luminescence | inhibition, % at 5 µM | 96,000 compounds, 20% hits;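 active means blocking of liver enzyme CYP2C9 beyond about 50% at 5 µM, limit read from the data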
CYP2C19 activ: activators of human cytochrome P450 2C19; P33261; recombinant CYP2C19, luciferin-H EGE luminescence; active compounds read high; 0 = fully inhibited enzyme, 1 = untreated enzyme; activation factor at 5 µM; 96,000 tested, under 10 active;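 active means activation factor of at least 2 at 5 µM in the primary screen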;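 further: 0 = wells with 2.5 mM tranylcypromine and 1 = vehicle-only wells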
Target sequence (P33261 whole entry, looked up): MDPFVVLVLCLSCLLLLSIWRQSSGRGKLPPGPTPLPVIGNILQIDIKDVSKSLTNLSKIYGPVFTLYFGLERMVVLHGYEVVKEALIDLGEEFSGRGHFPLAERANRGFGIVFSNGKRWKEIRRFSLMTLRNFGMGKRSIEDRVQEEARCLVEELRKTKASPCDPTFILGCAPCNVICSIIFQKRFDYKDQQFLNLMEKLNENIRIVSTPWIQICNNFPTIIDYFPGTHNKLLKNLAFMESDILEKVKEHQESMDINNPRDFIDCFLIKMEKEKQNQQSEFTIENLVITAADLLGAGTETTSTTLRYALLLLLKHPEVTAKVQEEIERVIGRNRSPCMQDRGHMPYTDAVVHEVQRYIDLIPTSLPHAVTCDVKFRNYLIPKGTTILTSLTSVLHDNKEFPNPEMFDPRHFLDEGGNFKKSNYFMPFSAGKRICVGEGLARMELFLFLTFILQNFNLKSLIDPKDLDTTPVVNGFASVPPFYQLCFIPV
PostGolgi yeast: growth inhibition of a yeast mutant, post-Golgi transport screen | post-Golgi transport phenotypic cell assay | inhibition, % at 10 µM | 98,000 compounds, 0.9% hits | AID 739;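 further: yeast cells grown in 1536-well plates; yeast grown about 18 h at 30C before absorbance read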
CYP2C19 inh: human CYP2C19 inhibition; CYP2C19 Supersomes, luciferin-H EGE luminescence, 30 min; inhibition, % at 5 µM; 96,000 compounds, 21% hits;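 active means CYP2C19 inhibition above a set limit at 5 µM in the primary screen, cut at about 50% in these data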;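 further: plate controls were negative control wells for no effect and 2.5 mM tranylcypromine positive control for full effect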
Active calls of the source: *; nt = not tested or not shown. Compounds with a hit are over-represented: about 32% of the library has one in this group of screens. Unless noted, no stated cut-off is given here; in the data, active means inhibition above about 30%; inactive means the rest.

SMILES	CYP2C9 act	PostGolgi ctrl	CYP2C9 inhib	CYP2C19 activ	PostGolgi yeast	CYP2C19 inh
COc1ccc(S(=O)(=O)N(CCCN2CCOCC2)Cc2ccc(OC)c(OC)c2)cc1	0.8	10	17	0.1	-2	89*
O=C(NC1CC2CCCC(C1)N2S(=O)(=O)c1ccccc1)c1ccco1 (stereo not given)	0.7	-2	35	0.6	2	36
O=C(NO)c1cc(OCC(F)(F)F)ccc1OCC(F)(F)F	0.8	5	25	1	-3	-1
Cc1ccnc(NC(=O)C2CCCN(S(=O)(=O)c3cnc[nH]3)C2)c1 (stereo not given)	0.4	0	58*	0.6	0	44
Cc1onc(-c2c(F)cccc2Cl)c1C(=O)NCCc1ccc(S(N)(=O)=O)cc1	1.1	6	-7	0.7	1	28
O=C(Nc1ccccc1N1CCOCC1)c1ccccc1[N+](=O)[O-]	0.9	20	6	0.9	14	6
COc1cc(Cl)ccc1S(=O)(=O)n1nc(C)cc1C	0.8	12	15	0.3	1	75*
Cc1cc(C)nc(N2CCCC(C(=O)Nc3nc4ccc(S(C)(=O)=O)cc4s3)C2)n1 (stereo not given)	0.2	34*	83*	0.1	-3	87*
CCOC(=O)Cc1csc(NC(=O)CCc2ccc(S(=O)(=O)N3CCOCC3)cc2)n1	0.5	2	50	0.6	0	42
COCCn1c(SCc2ccc(C(=O)OC)o2)nnc1-c1c[nH]c2ccccc12	0.3	-2	68*	0.3	3	74*
O=S(=O)(c1ccc(Cl)cc1)N1CCCC1c1nc2ccccc2s1 (stereo not given)	0.5	19	45	0.6	0	38
O=S(=O)(/C=C/c1ccccc1)Nc1ccc2c(c1)OCO2	0.1	17	87*	0	-1	100*
COc1ccc(C2C=C(c3ccc(C)c(C)c3)Nc3ncnn32)c(OC)c1OC (stereo not given)	0.1	2	92*	0	1	96*
COc1nc(-c2ccccc2)ccc1-c1noc(COc2ccccc2)n1	0.5	0	48	0.7	-17	28
Cc1cc(C)n(-c2ccc(C(=O)OCC(=O)Nc3ccc(S(=O)(=O)N4CCOCC4)cc3)cc2)n1	0.3	12	71*	0.1	-6	88*
CCOC(=O)C1(CCSC)NC(c2ccco2)C2C(=O)N(C)C(=O)C21 (stereo not given)	1.1	2	-7	0.9	-6	6
CCOC(=O)C1C(C)=CC(=O)CC1c1ccco1 (stereo not given)	1	-5	2	0.7	2	32
CCOC(=O)C1=C(N)c2ccccc2CC1C(C)C (stereo not given)	0.2	11	81*	0	-1	96*
O=C(Nc1nnc(SCc2ccc(F)cc2)s1)c1ccco1	0.9	7	15	1	-1	4
CCOC(=O)c1ccccc1NC(=O)Cn1cnc2c(oc3ccccc32)c1=O	0.6	-3	43	0.8	-4	15
Cc1cc(C(=O)CN2C(=O)NC(c3ccccc3)(c3ccccc3)C2=O)c(C)n1Cc1ccco1	0.4	10	62*	0.8	6	16
CC(C)C1C(C#N)=C(N)SC(N)=C1C#N	1	4	2	0.3	-1	68*
CCOC(=O)CSc1nnc(CNC(=O)c2ccco2)n1C	1.1	-7	-10	1.2	-5	-18
CCn1cnc2sc(C(=O)N3CCN(Cc4ccc5c(c4)OCO5)CC3)c(C)c2c1=O	0.2	15	75*	0.1	0	85*
COc1ccc(NC(=S)NCCc2ccc(Cl)cc2)c(OC)c1	0.8	7	22	0.1	-4	86*
SMILES	CYP2C9 act	PostGolgi ctrl	CYP2C9 inhib	CYP2C19 activ	PostGolgi yeast	CYP2C19 inh
CCOc1ccccc1NC=C1C(=O)OC(C)(C)OC1=O	2*	11	-97	0.8	3	17
Cn1c(C(C#N)C2=C(Cl)C(=O)N(c3ccccc3)C2=O)nc2ccccc21 (stereo not given)	0.1	0	92*	0.2	-4	78*
Nn1c(SCC(=O)Nc2cccc(F)c2)nnc1C1CCCCC1	0.5	5	53*	0.5	-12	54*
CC#CCCCC(=O)Nc1ccccc1C(=O)O	0.8	0	23	1.1	-18	-9
Cc1cccc(C)c1N1C(=O)C2ON(c3ccccc3)C(c3ccncc3)C2C1=O (stereo not given)	0	91*	100*	0	102*	100*
N=c1n(CCN2CCCCC2)c2ccccc2n1CC(O)COc1ccccc1 (stereo not given)	1	13	1	1.1	-5	-6
